Key:
Test in all cases: DAPPL (digital affinity profiling via proximity ligation, sequencing); 10 mM Tris-HCl pH 7.5, 50 mM NaCl, 1 mM DTT, 4% glycerol, room temperature, 30 min; GST-TFs on glutathione beads, 16-mer random dsDNA library, 0.1% formaldehyde crosslink after washing; high values mean tight binding
Settings in all cases: protein: recombinant; tags: N-terminal GST; dsDNA, one strand shown
FLI1 = target: T1, FLI1 (Homo sapiens, UniProt Q01543 1-452)
T1 sequence: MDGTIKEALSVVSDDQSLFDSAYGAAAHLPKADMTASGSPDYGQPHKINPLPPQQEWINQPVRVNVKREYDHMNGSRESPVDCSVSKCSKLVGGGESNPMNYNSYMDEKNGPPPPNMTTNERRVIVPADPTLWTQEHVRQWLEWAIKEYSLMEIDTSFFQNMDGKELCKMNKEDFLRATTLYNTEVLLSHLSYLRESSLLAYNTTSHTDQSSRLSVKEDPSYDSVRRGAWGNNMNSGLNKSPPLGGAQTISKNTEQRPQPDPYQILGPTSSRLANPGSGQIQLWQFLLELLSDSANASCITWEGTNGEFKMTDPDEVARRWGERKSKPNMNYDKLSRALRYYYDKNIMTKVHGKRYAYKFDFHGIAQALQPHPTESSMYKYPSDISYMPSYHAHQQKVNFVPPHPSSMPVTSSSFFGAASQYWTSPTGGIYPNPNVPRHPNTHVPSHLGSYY
Outline: (§1)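 Human transcription factors carrying a GST fusion were produced in yeast, bound to glutathione beads, tagged with DNA barcodes and pooled together with a tag-only sample. Each pool was held with 200 nmole of a random double-stranded 16-mer DNA library in Tris/NaCl/DTT/glycerol buffer for 30 min at room temperature, then washed, crosslinked in 0.1% formaldehyde, proximity-ligated with BsaI/T4 ligase (1 h, 37 °C), PCR-amplified and sequenced on an Illumina NextSeq500. Binding signal is the read frequency of each hexamer for a given factor divided by its frequency in the tag-only sample.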

ELK1 = target: T2, ELK1 (Homo sapiens, UniProt P19419 1-428)
T2 sequence: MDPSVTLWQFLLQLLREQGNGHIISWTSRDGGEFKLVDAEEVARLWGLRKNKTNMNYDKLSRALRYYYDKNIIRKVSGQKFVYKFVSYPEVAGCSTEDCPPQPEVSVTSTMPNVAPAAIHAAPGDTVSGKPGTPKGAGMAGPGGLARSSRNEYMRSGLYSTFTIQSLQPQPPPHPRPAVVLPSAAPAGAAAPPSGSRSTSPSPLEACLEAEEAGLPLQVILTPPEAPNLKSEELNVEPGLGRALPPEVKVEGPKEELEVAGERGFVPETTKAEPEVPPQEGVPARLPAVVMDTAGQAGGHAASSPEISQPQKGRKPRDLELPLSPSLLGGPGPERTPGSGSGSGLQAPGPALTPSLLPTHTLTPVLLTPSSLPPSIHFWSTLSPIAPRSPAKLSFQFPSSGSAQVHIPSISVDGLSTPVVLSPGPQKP
Outline: as §1

GABPA = target: T3, GABPA (Homo sapiens, UniProt Q06546 1-454)
T3 sequence: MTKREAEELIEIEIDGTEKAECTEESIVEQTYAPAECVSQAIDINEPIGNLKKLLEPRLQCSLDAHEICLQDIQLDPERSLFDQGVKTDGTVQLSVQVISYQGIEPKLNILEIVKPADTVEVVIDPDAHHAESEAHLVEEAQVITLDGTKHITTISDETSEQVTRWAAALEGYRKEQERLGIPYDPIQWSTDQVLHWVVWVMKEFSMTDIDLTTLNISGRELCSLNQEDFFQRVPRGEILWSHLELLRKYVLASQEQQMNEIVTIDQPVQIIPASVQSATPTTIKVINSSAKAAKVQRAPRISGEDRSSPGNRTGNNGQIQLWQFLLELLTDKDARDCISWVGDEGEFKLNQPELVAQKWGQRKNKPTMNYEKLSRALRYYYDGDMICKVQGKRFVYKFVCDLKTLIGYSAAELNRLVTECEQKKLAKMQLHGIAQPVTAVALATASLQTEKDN
Outline: as §1

ERG = target: T4, ERG (Homo sapiens, UniProt P11308 1-479)
T4 sequence: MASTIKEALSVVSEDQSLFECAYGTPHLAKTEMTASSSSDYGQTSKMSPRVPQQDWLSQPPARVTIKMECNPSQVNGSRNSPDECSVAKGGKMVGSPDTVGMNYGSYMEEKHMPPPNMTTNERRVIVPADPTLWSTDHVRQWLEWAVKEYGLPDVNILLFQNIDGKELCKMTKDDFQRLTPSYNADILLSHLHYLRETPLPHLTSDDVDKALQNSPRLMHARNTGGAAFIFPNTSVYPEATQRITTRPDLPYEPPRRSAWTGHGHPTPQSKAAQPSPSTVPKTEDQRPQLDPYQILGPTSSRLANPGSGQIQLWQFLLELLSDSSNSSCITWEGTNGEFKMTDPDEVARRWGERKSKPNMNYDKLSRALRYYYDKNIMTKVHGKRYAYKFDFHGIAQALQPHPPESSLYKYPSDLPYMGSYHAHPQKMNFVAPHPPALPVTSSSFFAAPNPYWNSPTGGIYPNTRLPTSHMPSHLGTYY
Outline: as §1

ELF1 = ELF1 (Homo sapiens, UniProt P32519 1-619)
Outline: as §1

SPI1 = SPI1 (Homo sapiens, UniProt P17947 1-270)
Outline: as §1

SPIB = SPIB (Homo sapiens, UniProt Q01892 1-262)
Outline: as §1

ELK3 = target: T5, ELK3 (Homo sapiens, UniProt P41970 1-407)
T5 sequence: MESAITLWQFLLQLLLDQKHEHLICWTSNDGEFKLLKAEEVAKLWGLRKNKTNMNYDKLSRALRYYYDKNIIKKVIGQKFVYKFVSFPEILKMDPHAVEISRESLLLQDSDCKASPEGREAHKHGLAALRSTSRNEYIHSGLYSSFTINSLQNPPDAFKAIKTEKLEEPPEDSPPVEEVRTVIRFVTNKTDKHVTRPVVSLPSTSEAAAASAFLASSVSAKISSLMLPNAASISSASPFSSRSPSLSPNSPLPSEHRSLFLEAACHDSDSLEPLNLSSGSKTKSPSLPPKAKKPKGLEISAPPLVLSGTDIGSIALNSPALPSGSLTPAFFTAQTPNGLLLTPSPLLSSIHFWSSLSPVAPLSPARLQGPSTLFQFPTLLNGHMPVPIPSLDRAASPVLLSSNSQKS
Outline: as §1

FEV = target: T6, FEV (Homo sapiens, UniProt Q99581 1-238)
T6 sequence: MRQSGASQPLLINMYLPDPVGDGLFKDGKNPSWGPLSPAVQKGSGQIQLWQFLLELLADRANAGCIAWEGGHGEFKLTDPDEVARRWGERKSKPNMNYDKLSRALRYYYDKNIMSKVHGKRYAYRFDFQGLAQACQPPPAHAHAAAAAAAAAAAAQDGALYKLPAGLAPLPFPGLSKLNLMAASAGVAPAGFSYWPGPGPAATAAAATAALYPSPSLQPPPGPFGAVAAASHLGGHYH
Outline: as §1

ETV5 = ETV5 (Homo sapiens, UniProt P41161 1-510)
Outline: as §1

SPIC = target: T7, SPIC (Homo sapiens, UniProt Q8N5J4 1-248)
T7 sequence: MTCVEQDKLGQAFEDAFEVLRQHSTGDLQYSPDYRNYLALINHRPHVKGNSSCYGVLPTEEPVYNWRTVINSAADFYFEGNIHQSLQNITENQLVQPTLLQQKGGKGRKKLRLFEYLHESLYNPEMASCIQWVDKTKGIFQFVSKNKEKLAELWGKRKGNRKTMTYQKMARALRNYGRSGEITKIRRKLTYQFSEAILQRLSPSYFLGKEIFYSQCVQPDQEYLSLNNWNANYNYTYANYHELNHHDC
Outline: as §1

ELF4 = ELF4 (Homo sapiens, UniProt Q99607 1-663)
Outline: as §1

ELK4 = target: T8, ELK4 (Homo sapiens, UniProt P28324-2 1-405)
T8 sequence: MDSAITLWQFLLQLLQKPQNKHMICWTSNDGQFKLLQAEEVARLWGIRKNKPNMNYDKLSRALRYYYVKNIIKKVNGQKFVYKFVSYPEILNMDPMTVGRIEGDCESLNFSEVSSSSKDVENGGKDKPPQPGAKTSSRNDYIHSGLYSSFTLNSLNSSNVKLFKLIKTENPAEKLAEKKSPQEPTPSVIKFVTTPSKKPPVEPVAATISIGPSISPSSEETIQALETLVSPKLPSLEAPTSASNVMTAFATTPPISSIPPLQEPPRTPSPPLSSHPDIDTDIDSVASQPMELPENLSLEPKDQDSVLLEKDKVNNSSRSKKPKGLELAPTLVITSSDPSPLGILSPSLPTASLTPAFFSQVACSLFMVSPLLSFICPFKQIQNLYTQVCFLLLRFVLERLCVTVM
Outline: as §1

ETV2 = target: T9, ETV2 (Homo sapiens, UniProt O00321 1-342)
T9 sequence: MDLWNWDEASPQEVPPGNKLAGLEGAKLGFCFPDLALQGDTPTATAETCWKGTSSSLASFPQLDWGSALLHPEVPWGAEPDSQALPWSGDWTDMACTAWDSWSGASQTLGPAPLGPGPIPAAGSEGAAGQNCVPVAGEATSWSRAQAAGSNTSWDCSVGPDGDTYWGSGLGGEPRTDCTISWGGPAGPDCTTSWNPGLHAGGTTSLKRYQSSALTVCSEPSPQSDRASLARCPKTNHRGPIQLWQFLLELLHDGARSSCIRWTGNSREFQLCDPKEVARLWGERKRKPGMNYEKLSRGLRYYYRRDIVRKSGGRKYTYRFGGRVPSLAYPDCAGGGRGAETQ
Outline: as §1

ELF3 = target: T10, ELF3 (Homo sapiens, UniProt P78545 1-371)
T10 sequence: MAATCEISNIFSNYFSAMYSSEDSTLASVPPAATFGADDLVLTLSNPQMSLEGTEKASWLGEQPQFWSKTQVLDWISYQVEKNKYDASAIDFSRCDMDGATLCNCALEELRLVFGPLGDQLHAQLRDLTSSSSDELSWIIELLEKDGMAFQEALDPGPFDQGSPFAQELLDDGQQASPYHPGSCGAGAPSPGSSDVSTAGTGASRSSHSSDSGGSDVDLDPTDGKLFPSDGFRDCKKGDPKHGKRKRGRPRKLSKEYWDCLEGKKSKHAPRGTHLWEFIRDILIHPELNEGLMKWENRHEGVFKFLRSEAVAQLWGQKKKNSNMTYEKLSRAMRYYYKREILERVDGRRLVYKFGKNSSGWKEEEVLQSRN
Outline: as §1

ETV1 = ETV1 (Homo sapiens, UniProt P50549 1-477)
Outline: as §1

Chain of SPIB (Q01892 whole entry): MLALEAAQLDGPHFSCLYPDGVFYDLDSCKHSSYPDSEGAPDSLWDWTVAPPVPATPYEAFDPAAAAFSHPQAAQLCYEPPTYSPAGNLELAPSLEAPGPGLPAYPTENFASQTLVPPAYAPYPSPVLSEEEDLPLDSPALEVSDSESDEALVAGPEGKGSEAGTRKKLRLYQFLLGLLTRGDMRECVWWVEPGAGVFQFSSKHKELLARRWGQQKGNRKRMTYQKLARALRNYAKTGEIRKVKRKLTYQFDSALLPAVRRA
Chain of ELF1 (P32519 whole entry): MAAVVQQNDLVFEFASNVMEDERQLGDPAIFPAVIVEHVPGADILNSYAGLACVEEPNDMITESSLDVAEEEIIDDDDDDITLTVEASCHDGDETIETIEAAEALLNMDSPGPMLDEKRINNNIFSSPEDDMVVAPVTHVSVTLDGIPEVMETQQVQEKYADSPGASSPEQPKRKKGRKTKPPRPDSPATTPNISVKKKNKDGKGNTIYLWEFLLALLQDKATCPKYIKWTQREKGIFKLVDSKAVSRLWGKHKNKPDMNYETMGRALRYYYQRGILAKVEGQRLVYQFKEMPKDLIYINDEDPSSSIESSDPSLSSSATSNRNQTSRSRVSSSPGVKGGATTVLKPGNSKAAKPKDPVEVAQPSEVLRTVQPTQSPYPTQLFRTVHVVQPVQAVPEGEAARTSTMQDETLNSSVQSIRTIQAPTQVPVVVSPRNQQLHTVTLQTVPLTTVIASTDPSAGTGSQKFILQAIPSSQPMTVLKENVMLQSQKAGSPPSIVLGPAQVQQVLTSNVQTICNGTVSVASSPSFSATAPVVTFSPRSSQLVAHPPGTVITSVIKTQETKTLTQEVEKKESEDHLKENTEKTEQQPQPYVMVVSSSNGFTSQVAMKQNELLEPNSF
Chain of ETV5 (P41161 whole entry): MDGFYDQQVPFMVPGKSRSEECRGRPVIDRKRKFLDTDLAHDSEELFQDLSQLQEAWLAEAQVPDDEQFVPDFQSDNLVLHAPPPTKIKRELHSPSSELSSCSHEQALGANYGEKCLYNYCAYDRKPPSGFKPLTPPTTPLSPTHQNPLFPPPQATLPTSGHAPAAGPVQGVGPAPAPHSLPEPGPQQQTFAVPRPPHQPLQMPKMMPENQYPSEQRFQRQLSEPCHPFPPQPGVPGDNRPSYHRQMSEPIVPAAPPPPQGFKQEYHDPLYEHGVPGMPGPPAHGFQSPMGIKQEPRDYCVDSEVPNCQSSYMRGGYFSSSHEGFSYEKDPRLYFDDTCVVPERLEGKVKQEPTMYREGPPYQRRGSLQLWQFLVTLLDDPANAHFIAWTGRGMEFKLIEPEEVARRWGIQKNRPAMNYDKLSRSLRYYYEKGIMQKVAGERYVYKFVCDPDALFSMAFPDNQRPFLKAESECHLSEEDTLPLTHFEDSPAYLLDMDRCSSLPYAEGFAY
Chain of ELF4 (Q99607 whole entry): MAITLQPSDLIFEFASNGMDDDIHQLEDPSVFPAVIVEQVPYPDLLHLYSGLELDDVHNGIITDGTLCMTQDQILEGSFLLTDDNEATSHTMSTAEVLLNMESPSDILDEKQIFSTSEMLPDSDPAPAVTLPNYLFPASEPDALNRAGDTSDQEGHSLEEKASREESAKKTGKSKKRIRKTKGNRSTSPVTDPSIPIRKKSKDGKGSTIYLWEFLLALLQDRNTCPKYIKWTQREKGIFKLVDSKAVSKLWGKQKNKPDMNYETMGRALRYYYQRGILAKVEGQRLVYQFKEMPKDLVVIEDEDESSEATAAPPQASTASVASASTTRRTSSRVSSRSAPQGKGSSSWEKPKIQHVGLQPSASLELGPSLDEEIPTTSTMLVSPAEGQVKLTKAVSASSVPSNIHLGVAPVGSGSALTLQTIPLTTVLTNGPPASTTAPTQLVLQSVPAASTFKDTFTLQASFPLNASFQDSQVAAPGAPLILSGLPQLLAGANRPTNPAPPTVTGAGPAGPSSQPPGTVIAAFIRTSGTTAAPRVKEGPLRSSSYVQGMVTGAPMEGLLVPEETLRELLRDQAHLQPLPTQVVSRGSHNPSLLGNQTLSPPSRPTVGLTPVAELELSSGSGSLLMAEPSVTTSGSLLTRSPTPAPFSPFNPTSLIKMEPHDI
Chain of ETV1 (P50549 whole entry): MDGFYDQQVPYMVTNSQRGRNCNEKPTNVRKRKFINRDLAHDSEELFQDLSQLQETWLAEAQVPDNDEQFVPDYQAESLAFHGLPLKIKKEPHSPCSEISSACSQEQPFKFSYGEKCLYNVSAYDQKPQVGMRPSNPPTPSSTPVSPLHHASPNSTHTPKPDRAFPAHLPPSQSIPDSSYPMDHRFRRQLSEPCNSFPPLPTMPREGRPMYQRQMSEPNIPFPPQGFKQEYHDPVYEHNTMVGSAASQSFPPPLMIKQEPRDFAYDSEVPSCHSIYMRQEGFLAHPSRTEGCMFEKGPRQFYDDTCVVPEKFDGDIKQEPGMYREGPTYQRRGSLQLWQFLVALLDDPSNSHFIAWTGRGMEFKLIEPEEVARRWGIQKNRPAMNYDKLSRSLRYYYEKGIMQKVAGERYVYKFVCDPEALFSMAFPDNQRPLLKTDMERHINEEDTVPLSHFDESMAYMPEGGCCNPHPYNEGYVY

Sequence | binding signal (FLI1) | binding signal (ELK1) | binding signal (GABPA) | binding signal (ERG) | binding signal (ELF1) | binding signal (SPI1) | binding signal (SPIB) | binding signal (ELK3) | binding signal (FEV) | binding signal (ETV5) | binding signal (SPIC) | binding signal (ELF4) | binding signal (ELK4) | binding signal (ETV2) | binding signal (ELF3) | binding signal (ETV1)
CCTGTG | 1.06 fold enrichment (6-mer frequency, TF over GST control) | 1.24 fold enrichment (6-mer frequency, TF over GST control) | 1.08 fold enrichment (6-mer frequency, TF over GST control) | 1.21 fold enrichment (6-mer frequency, TF over GST control) | 1.11 fold enrichment (6-mer frequency, TF over GST control) | 1.04 fold enrichment (6-mer frequency, TF over GST control) | 1.18 fold enrichment (6-mer frequency, TF over GST control) | 1.01 fold enrichment (6-mer frequency, TF over GST control) | 1.11 fold enrichment (6-mer frequency, TF over GST control) | 1.07 fold enrichment (6-mer frequency, TF over GST control) | 1.32 fold enrichment (6-mer frequency, TF over GST control) | 1.11 fold enrichment (6-mer frequency, TF over GST control) | 1.22 fold enrichment (6-mer frequency, TF over GST control) | 1.11 fold enrichment (6-mer frequency, TF over GST control) | 1 fold enrichment (6-mer frequency, TF over GST control) | 1.12 fold enrichment (6-mer frequency, TF over GST control)
GGCCCT | 1.09 fold enrichment (6-mer frequency, TF over GST control) | 1.08 fold enrichment (6-mer frequency, TF over GST control) | 1.11 fold enrichment (6-mer frequency, TF over GST control) | 1.1 fold enrichment (6-mer frequency, TF over GST control) | 1 fold enrichment (6-mer frequency, TF over GST control) | – | 1.15 fold enrichment (6-mer frequency, TF over GST control) | – | – | 1.04 fold enrichment (6-mer frequency, TF over GST control) | 1.11 fold enrichment (6-mer frequency, TF over GST control) | 1.06 fold enrichment (6-mer frequency, TF over GST control) | 1.06 fold enrichment (6-mer frequency, TF over GST control) | 1.14 fold enrichment (6-mer frequency, TF over GST control) | 1.11 fold enrichment (6-mer frequency, TF over GST control) | –

Reference: publication PMC7862700, “An all-to-all approach to the identification of sequence-specific readers for epigenetic DNA modifications on cytosine”
